According to PubChem BioAssay:
This is one part of the list. Activity calls are given as the source filed them.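 Rule for the calls, unless noted: active = inhibition above 50%; inactive = the rest.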

Assays:
[1] = target: Regulator of G-protein signaling 16 (Homo sapiens) (UniProt O15492); experiment: modulators of RGS–Galpha-o binding, primary screen, biochemical, multiplexed beads, flow cytometry, RGS4/7/8/16/19 (AID 1504); settings: multiplexed bead flow cytometry, measured here: RGS16 interaction, at 10 µM;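 note: fluorescently labeled Galpha-o bound to GDP with aluminium fluoride binding biotinylated RGS beads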
[2] = target: Regulator of G-protein signaling 19 (Homo sapiens) (UniProt P49795); experiment: as above; settings: multiplexed bead flow cytometry, measured here: RGS19 interaction, at 10 µM
[3] = target: Regulator of G-protein signaling 7 (Homo sapiens) (UniProt P49802); experiment: as above; settings: multiplexed bead flow cytometry, measured here: RGS7 interaction, at 10 µM
[4] = target: Regulator of G-protein signaling 8 (Homo sapiens) (UniProt P57771); experiment: as above; settings: multiplexed bead flow cytometry, measured here: RGS8 interaction, at 10 µM
[5] = disruption of biotin probe capture by avidin, counter-screen for RGS protein interaction modulators, biochemical, flow cytometry, bead-based (AID 1783); settings: streptavidin beads, fluorescein-biotin binding; at 10 µM, stronger effect = higher value;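 note: median green fluorescence of gated singlet beads compared with DMSO control wells; 0% = DMSO wells and 100% = complete loss of bead fluorescence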
[6] = target: Guanine nucleotide-binding protein G(o) subunit alpha (Homo sapiens) (UniProt P09471); experiment: RGS8-Galphao binding modulators, confirmation, biochemical, multiplexed bead flow cytometry, single concentration (AID 1836; in the data active = binding response below about 72% or above about 130%; inactive = in between;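 note: Galphao activated as GDP AlF4 complex before binding bead RGS8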); settings: bead-based flow cytometry RGS8-Galphao binding, fluorescence; at 10 µM; actives lie on both sides
Guanine nucleotide-binding protein G(o) subunit alpha (Homo sapiens), sequence (P09471 whole entry, looked up): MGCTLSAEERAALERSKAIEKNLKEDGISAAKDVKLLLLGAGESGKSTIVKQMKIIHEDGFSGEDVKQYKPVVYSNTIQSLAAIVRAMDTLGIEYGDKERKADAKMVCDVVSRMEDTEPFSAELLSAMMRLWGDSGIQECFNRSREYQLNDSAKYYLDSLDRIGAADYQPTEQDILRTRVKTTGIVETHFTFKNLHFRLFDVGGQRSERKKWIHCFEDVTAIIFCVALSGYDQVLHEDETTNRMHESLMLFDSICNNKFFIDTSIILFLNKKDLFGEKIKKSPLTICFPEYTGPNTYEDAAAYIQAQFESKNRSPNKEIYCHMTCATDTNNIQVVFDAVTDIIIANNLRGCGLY

[7] = target: Guanine nucleotide-binding protein G(o) subunit alpha (Homo sapiens) (UniProt P09471); experiment: RGS7-Galphao binding modulators, confirmation, biochemical, multiplexed bead flow cytometry, single concentration (AID 1837; in the data active = response below about 75% or above about 130%; inactive = in between;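 note: fluorescent Galphao activated with GDP and aluminum fluoride binding bead-coupled RGS7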); settings: bead-based flow cytometry RGS7-Galphao binding; at 10 µM; actives lie on both sides
[8] = target: Regulator of G-protein signaling 16 (Homo sapiens) + Guanine nucleotide-binding protein G(o) subunit alpha (Homo sapiens) (UniProt O15492+P09471); experiment: modulators of RGS16-Galphao protein binding, confirmation, biochemical, single concentration, multiplexed bead flow cytometry (AID 1838; in the data active = response below about 74% or above about 130%; inactive = in between;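 note: Galphao activated as the GDP aluminium fluoride complex binding bead-coupled RGS16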); settings: bead-based flow cytometry, at 10 µM, actives lie on both sides
Regulator of G-protein signaling 16 (Homo sapiens) + Guanine nucleotide-binding protein G(o) subunit alpha (Homo sapiens), sequence (O15492 whole entry, looked up): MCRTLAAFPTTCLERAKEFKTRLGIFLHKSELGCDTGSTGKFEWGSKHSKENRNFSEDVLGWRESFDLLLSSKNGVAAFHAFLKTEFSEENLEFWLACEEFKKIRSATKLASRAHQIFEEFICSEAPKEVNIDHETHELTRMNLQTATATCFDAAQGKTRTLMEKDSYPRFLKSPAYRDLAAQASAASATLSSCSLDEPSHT
Regulator of G-protein signaling 16 (Homo sapiens) + Guanine nucleotide-binding protein G(o) subunit alpha (Homo sapiens), sequence (P09471 whole entry, looked up): as the sequence (P09471 whole entry, looked up) above

[9] = target: Guanine nucleotide-binding protein G(o) subunit alpha (Homo sapiens) (UniProt P09471); experiment: modulators of RGS4-Galphao protein binding, confirmation, biochemical, single concentration, multiplexed bead flow cytometry (AID 1840; in the data active = binding response below about 74% or above about 130%; inactive = in between); settings: at 10 µM, actives lie on both sides
[10] = target: Guanine nucleotide-binding protein G(o) subunit alpha (Homo sapiens) + Regulator of G-protein signaling 19 (Homo sapiens) (UniProt P09471+P49795); experiment: regulators of RGS19-Galphao binding, confirmation, biochemical, single point, multiplexed bead flow cytometry (AID 1841; in the data active = response below about 50% or above about 160%; inactive = in between;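 note: 100% = no compound control and 0% = blank background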); settings: bead-based flow cytometry RGS19-Galphao binding; at 10 µM; actives lie on both sides
Guanine nucleotide-binding protein G(o) subunit alpha (Homo sapiens) + Regulator of G-protein signaling 19 (Homo sapiens), sequence (P09471 whole entry, looked up): as above
Guanine nucleotide-binding protein G(o) subunit alpha (Homo sapiens) + Regulator of G-protein signaling 19 (Homo sapiens), sequence (P49795 whole entry, looked up): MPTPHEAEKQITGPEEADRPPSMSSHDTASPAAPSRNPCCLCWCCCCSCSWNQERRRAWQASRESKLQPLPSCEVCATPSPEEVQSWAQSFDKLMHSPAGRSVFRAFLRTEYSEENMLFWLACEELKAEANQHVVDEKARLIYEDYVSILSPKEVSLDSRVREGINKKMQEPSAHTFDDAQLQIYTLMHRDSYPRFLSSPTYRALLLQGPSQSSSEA

| SMILES | RGS16–Galpha-o binding response [1] [%] | RGS19–Galpha-o binding response [2] [%] | RGS7–Galpha-o binding response [3] [%] | RGS8–Galpha-o binding response [4] [%] | inhibition [5] | binding response (% of control) [6] | response (percent of control binding) [7] | response (% of control binding) [8] | binding response (% of control) [9] | response (percent of control binding) [10] |
| --- | --- | --- | --- | --- | --- | --- | --- | --- | --- | --- |
| Cc1c(CN2CCCC(C(=O)c3cccc(Cl)c3)C2)c(=O)n(-c2ccccc2)n1C (configuration not stated) | 97.1 | 50.3 | 230 | 95 | -1.5% (inactive) | 102% (inactive) | 106% (inactive) | 102% (inactive) | 103% (inactive) | 104% (inactive) |
| C/C(=C/C(=O)N1CCN(C)CC1)C(=O)O | 234 | -6.25 | 105 | 125 | 0.5% (inactive) | 104% (inactive) | 98.7% (inactive) | 105% (inactive) | 102% (inactive) | 102% (inactive) |
| CN(C)CCNC(=O)/C(=C/c1cccc([N+](=O)[O-])c1)NC(=O)c1ccccc1 | 219 | -55.8 | 113 | 124 | -1.3% (inactive) | 103% (inactive) | 105% (inactive) | 101% (inactive) | 104% (inactive) | 91.3% (inactive) |
| CN(CC(=O)NC1CCCCC1)S(=O)(=O)c1cccc2cccnc12 | 94.7 | 114 | 241 | 89.3 |  |  |  |  |  |  |
| CC(=O)N1CC[n+]2c(-c3ccc([N+](=O)[O-])cc3)csc21 | 12.8 | 114 | 102 | 63.1 | -0.8% (inactive) | 80.5% (inactive) | 67.2% (active) | 58% (active) | 66.7% (active) | 62.5% (inactive) |
| O=C(Nc1cccc(F)c1)c1coc(=O)c(Br)c1 | 100 | 108 | 45.3 | 80.8 | -1.3% (inactive) | 110% (inactive) | 105% (inactive) | 109% (inactive) | 103% (inactive) | 118% (inactive) |
| O=[N+]([O-])C(=c1ccc2c(c1)N1C3=C(CCCC3)CC3CCCCC31N=2)[N+](=O)[O-] (configuration not stated) | 20.9 | 357 | -195 | 43.8 |  |  |  |  |  |  |
| CCN(CC)S(=O)(=O)c1cccc(-c2n[nH]c(=S)n2/N=C/c2ccc(C(=O)OC)cc2)c1 | 334 | 35.5 | 133 | 124 | -1.2% (inactive) | 77.7% (inactive) | 113% (inactive) | 74% (active) | 91% (inactive) | 66.1% (inactive) |
| Fc1cc(F)c2nc(Nc3nc4c(F)cccc4s3)sc2c1 | 192 | -2.22 | 112 | 122 | 0% (inactive) | 103% (inactive) | 103% (inactive) | 103% (inactive) | 103% (inactive) | 107% (inactive) |
| CC(NC(=O)COC(=O)C1CCN(S(=O)(=O)c2ccccc2C(F)(F)F)CC1)c1ccccc1 (configuration not stated) | 327 | -23.1 | 115 | 148 | -0.6% (inactive) | 98.3% (inactive) | 96.9% (inactive) | 99.8% (inactive) | 97.2% (inactive) | 97.7% (inactive) |
| O=C1CCC(=O)N(O)CCCCCNC(=O)CCC(=O)N(O)CCCCCNC(=O)CCC(=O)N(O)CCCCCN1 | 40.8 | 4280 | -117 | 55.9 | -0.3% (inactive) | 53.5% (active) | 59.4% (active) | 45.6% (active) | 61.5% (active) | 62.2% (inactive) |
| O=C(NC1CC1)c1ccc2c(c1)NC(=O)c1ccccc1S2 | 113 | 370 | 191 | 98.7 |  |  |  |  |  |  |
| CN(C)CCN=c1cc(-c2ccccc2)oc2ccc(Cl)cc12 | 103 | 95.4 | 155 | 102 | -3.8% (inactive) | 107% (inactive) | 111% (inactive) | 113% (inactive) | 107% (inactive) | 108% (inactive) |
| COc1cc(C(=O)Nc2cc(C(F)(F)F)ccc2N2CCOCC2)ccc1O | 9.57 | 135 | 84.8 | 70.4 | 0.3% (inactive) | 104% (inactive) | 102% (inactive) | 98.8% (inactive) | 97.9% (inactive) | 86.5% (inactive) |
| Cc1ccccc1NC(=S)N(CCCN1CCOCC1)Cc1cccs1 | 181 | 80 | 106 | 118 | 2.8% (inactive) | 104% (inactive) | 102% (inactive) | 104% (inactive) | 102% (inactive) | 107% (inactive) |
| CCn1c(CSCc2c(Cl)cccc2Cl)n[nH]c1=S | 46.1 | 1140 | -29.3 | 55.5 | 1.4% (inactive) | 89% (inactive) | 89.5% (inactive) | 88.1% (inactive) | 94.2% (inactive) | 83.5% (inactive) |
| O=c1[nH]c2ccccc2s1 | 23 | 148 | 88.2 | 79 | -0.3% (inactive) | 103% (inactive) | 102% (inactive) | 101% (inactive) | 102% (inactive) | 99.2% (inactive) |
